Experimental data: PubChem BioAssay (NCATS)
Inconclusive results are not listed. Calls of active or inactive are those of the source. The call rests on the fitted dose curve; in most records, active means well fitted cell-killing curve with a large enough effect; inconclusive means small, poorly fitted or top-dose-only effect, or effect the other way; inactive means no such curve, though single readings can be large or run the other way.

assay: Quantitative High-Throughput drug screen in 47 multiple myeloma cell lines against the NCATS MIPE library collection: XG1_PLB cell viability assay (AID 1919866); conditions: CellTiter-Glo ATP, 48 h; series mostly up to 45.8 µM; further: nearly all actives have a fitted effect of over 35% in size
From the text: PI: Beverly A. Mock Ph.D.
Laboratory of Cancer Biology and Genetics,
Center for Cancer Research, National Cancer Institute,
National Institute of Health, Bethesda, Maryland
Drug resistance and disease progression are common in multiple myeloma (MM) patients, underscoring the need for new therapeutic combinations. […] We hypothesized that effective combinations would reduce MYC expression and enhance p16 activity. […] These preclinical data identify potentially useful drug combinations for evaluation in drug-resistant MM and reveal potential mechanisms of combined drug sensitivity.
Described herein is the primary MIPE qHTS used to cherrypick compounds. Validated compounds were then further tested for potential synergistic activiy.
[1] Peat TJ, Gaikwad SM, Dubois W, Gyabaah-Kessie N, Zhang S, Gorjifard S, Phyo Z, Andres M, Hughitt VK, Simpson RM, Miller MA, Girvin AT, Taylor A, Williams D, D'Antonio N, Zhang Y, Rajagopalan A, Flietner E, Wilson K, Zhang X, Shinn P, Klumpp-Thomas C, McKnight C, Itkin Z, Chen L, Kazandijian D, Zhang J, Michalowski AM, Simmons JK, Keats J, Thomas CJ, Mock BA. Drug combinations identified by high-throughput screening promote cell cycle transition and upregulate Smad pathways in myeloma. Cancer Lett. 2023 Aug 1;568:216284. doi: 10.1016/j.canlet.2023.216284. Epub 2023 Jun 24. PMID: 37356470; PMCID: PMC10408729.
SEQUENCE No. (e.g., 1, 2, 3, etc.); […] (e.g., Cells, Incubation, Reagent, etc.); VALUE and DESCRIPTION.
1; Cells; 5 uL; white, solid bottom 1536-well Greiner assay plate.
2; Compounds; 23 nL; Kalypsis pin tool (Wako USA) equipped with a 1536-well pin head to transfer to the assay plates.
3; Incubation; 48 hours; 37C incubation.
4; Reagent;5uL; CellTiter Glo (Promega).
5; Detector; 425V; Luminescence; Viewlux PerkinElmer.
NOTES (numbers refer to Sequence numbers above)
1. The cell-based screening methods employed in this study were like those previously published. Briefly, the corresponding myeloma cell lines were screened in 1,536-well plates with 500 cells, 5-uL per well for inhibition of cell viability (assessed by measuring ATP levels with CellTiterGlo).
2. NCATS MIPE 4.0 library of approved and investigational drugs were added using the Kalypsis pin tool. Wells treated with DMSO only for 100% viability and media only for 0% viability were used as controls.
3. The assay plates were covered and incubated for 48 hours in a 37C, 5% CO2 incubator with controlled humidity.
4. After 48 hours, CellTilter-GloTM luminescent substrate mix (Promega) reagent was added to the assay plate and plates we incubated for 5 min at room temperature.
5. Signal was measured as median relative luminescence units on a ViewLux (PerkinElmer) multiplate reader.
[1] Heske CM, Davis MI, Baumgart JT, Wilson K, Gormally MV, Chen L, Zhang X, Ceribelli M, Duveau DY, Guha R, Ferrer M, Arnaldez FI, Ji J, Tran HL, Zhang Y, Mendoza A, Helman LJ, Thomas CJ. Matrix Screen Identifies Synergistic Combination of PARP Inhibitors and Nicotinamide Phosphoribosyltransferase (NAMPT) Inhibitors in Ewing Sarcoma. Clin Cancer Res. 2017 Dec 1;23(23):7301-7311. doi: 10.1158/1078-0432.CCR-17-1121. Epub 2017 Sep 12. PMID: 28899971; PMCID: PMC6636827.
Potency means the concentration at half of the fitted maximal effect.

Question: For C[C@]12CC[C@H](O)CC1=CC[C@H]1[C@H]3CCC(=O)[C@@]3(C)CC[C@@H]12, which Potency is on record?
Answer: 7.43 µM (active)

Question: Which Potency does the source give for CCOC(=O)c1cncn1[C@H](C)c1ccccc1 here?
Answer: inactive

Question: Which Potency does the source give for O=C(Oc1ccc([N+](=O)[O-])cc1)N1CCN(Cc2cccc(Oc3ccccc3)c2)CC1 here?
Answer: 20.9 µM (active)

Question: Which Potency does the source give for CC(=O)N(C)c1cccc(-c2ccnc3c(C(=O)c4cccs4)cnn23)c1 here?
Answer: inactive

Question: With Cc1c(N)nc([C@H](CC(N)=O)NC[C@@H](N)C(N)=O)nc1C(=O)N[C@H](C(=O)N[C@@H](C)[C@H](O)[C@@H](C)C(=O)N[C@@H](C(=O)NCCc1nc(-c2nc(C(=O)NCCC[S+](C)C)cs2)cs1)[C@@H](C)O)C(O[C@H]1O[C@H](CO)[C@H](O)[C@@H](O)[C@@H]1O[C@H]1O[C@H](CO)[C@@H](O)[C@H](OC(N)=O)[C@H]1O)c1cnc[nH]1 (stereo not given in full) as the molecule, how does the Potency read?
Answer: 0.209 µM (active)

Question: For C[C@@H]1CC[C@@]2(OC1)O[C@H]1C[C@H]3[C@@H]4CC=C5C[C@@H](O[C@@H]6O[C@H](CO)[C@@H](O[C@@H]7O[C@@H](C)[C@H](O)[C@@H](O)[C@@H]7O)[C@H](O)[C@@H]6O[C@@H]6O[C@@H](C)[C@H](O)[C@@H](O)[C@@H]6O)CC[C@]5(C)[C@@H]4CC[C@]3(C)[C@@H]1[C@H]2C, which Potency is on record?
Answer: 2.64 µM (active)

Question: For C[C@]12COC(=O)C[C@@H]1CC[C@@H]1[C@H]2CC[C@@]2(C)[C@H]1CC[C@]2(C)O, which Potency is on record?
Answer: inactive

Question: With CCC(=O)OC1CCC2C3CCC4=CC(=O)CC[C@@]4(C)C3CC[C@]12C (stereo not given in full) as the molecule, how does the Potency read?
Answer: inactive

Question: For c1cc2c(cc1[C@H]1OC[C@H]3[C@H]1CO[C@H]3c1ccc3c(c1)OCO3)OCO2, which Potency is on record?
Answer: inactive

Question: Which Potency does the source give for CN1[C@H]2CC(O)C[C@H]1[C@H]1O[C@H]12 (stereo not given in full) here?
Answer: 9.35 µM (active)

Question: For CC(=O)Nc1ccc(OC[C@](C)(O)C(=O)Nc2ccc([N+](=O)[O-])c(C(F)(F)F)c2)cc1, which Potency is on record?
Answer: inactive

Question: For COC(=O)[C@@H](N)CCCN=C(N)N[N+](=O)[O-], which Potency is on record?
Answer: inactive

Question: For O=C(N[C@@H](COc1ccc2[nH]c(=O)[nH]c2c1)c1ccccc1)c1cccn(Cc2ccc(F)c(F)c2)c1=O, which Potency is on record?
Answer: 5.26 µM (active)

Question: Which Potency does the source give for CO[C@H]1CCC(O[C@H]2C[C@H]([C@]3(C)CC[C@]4(C[C@H](O)[C@@H](C)[C@@H]([C@@H](C)C=C(C)C(=O)[C@H](C)C[C@H](C)C(=O)O)O4)O3)O[C@]3(O[C@@H]([C@H]4O[C@@](O)(CO)[C@H](C)C[C@H]4C)C[C@H]3C)[C@H]2C)O[C@H]1C (stereo not given in full) here?
Answer: 1.18 µM (active)

Question: With CC(N[C@H]1C[C@H]1c1ccccc1)c1ccc2c(c1)OCCO2 (stereo not given in full) as the molecule, how does the Potency read?
Answer: inactive

Question: For COC[C@H]1OC(=O)c2coc3c2[C@@]1(C)C1=C(C3=O)[C@@H]2CC[C@H](O)[C@@]2(C)C[C@@H]1OC(C)=O, which Potency is on record?
Answer: 2.09 µM (active)

Question: Which Potency does the source give for CSCC[C@@H](NC(=O)[C@@H](Cc1ccccc1)NC(=O)CNC(=O)CNC(=O)[C@@H](N)Cc1ccc(O)cc1)C(=O)O here?
Answer: inactive

Question: With CC(C)N[C@@H]1CCn2c(=O)[nH]c3cccc(c32)[C@@H]1O as the molecule, how does the Potency read?
Answer: 3.32 µM (active)

Question: For COC1=C[C@@H]2[C@@H]3Cc4ccc(OC)c(O)c4[C@]2(CCN3C)CC1=O, which Potency is on record?
Answer: 1.32 µM (active)

Question: For O=c1[nH]c2ccc(Cl)cc2c(N[C@@H]2CN3CCC2CC3)c1-c1nc2ccccc2[nH]1, which Potency is on record?
Answer: 0.264 µM (active)

Question: For COCC1(CO)C(=O)C2CCN1CC2 (stereo not given), which Potency is on record?
Answer: 20.9 µM (active)

Question: Which Potency does the source give for O=C(N[C@H]1CN2CCC1CC2)c1ccc(Cl)cc1 here?
Answer: 6.62 µM (active)

Question: For CCc1c(C(=O)C(N)=O)c2c(OCC(=O)O)cccc2n1Cc1ccccc1, which Potency is on record?
Answer: inactive

Question: Which Potency does the source give for CN[C@@H]1Cc2cccc3[nH]c(=O)n(c23)C1 here?
Answer: inactive

Question: Which Potency does the source give for Oc1ccc2c3c1O[C@H]1c4[nH]c5c(c4C[C@@]4(O)[C@@H](C2)N(CC2CC2)CC[C@]314)C[C@@]1(O)[C@H]2Cc3ccc(O)c4c3[C@@]1(CCN2CC1CC1)[C@H]5O4 here?
Answer: inactive

Question: Which Potency does the source give for O=S(=O)(F)Cc1ccccc1 here?
Answer: 0.235 µM (active)

Question: With CCCN1CCO[C@@H]2c3cc(O)ccc3OC[C@@H]21 as the molecule, how does the Potency read?
Answer: inactive

Question: With O=c1[nH]c2ccccc2n1C1CCN(Cc2ccc(-c3[nH]c4cc5ncnc5cc4nc3-c3ccccc3)cc2)CC1 as the molecule, how does the Potency read?
Answer: 7.43 µM (active)

Question: For Cc1[nH]nc2ccc(-c3cncc(OC[C@@H](N)Cc4c[nH]c5ccccc45)c3)cc12, which Potency is on record?
Answer: 0.235 µM (active)

Question: For COc1ccc2c(c[n+](C)c3c4cc5c(cc4ccc23)OCO5)c1OC, which Potency is on record?
Answer: 2.64 µM (active)

Question: For CN(C)NC(=O)CCC(=O)O, which Potency is on record?
Answer: 26.4 µM (active)

Question: Which Potency does the source give for CCN1CCN(C(=O)Cc2ccc(Nc3ncc(F)c(Nc4ccc(C(=O)Nc5ccccc5Cl)cc4)n3)cc2)CC1 here?
Answer: 1.18 µM (active)

Question: For CC(O)=C(C#N)C(=O)Nc1cc(Br)ccc1Br, which Potency is on record?
Answer: inactive

Question: Which Potency does the source give for C1=C2CCCN[C@H]2[C@@H]2C[C@H]1[C@@H]1CCCCN1C2 here?
Answer: inactive

Question: With CC(C)(C)c1cc(C=C(C#N)C#N)cc(Br)c1O as the molecule, how does the Potency read?
Answer: 11.8 µM (active)

Question: For O=C(O)CNC(=O)c1c(O)c2ccccc2n(Cc2ccccc2)c1=O, which Potency is on record?
Answer: inactive

Question: For COc1cc2cc(c1Cl)N(C)C(=O)C[C@H](OC(=O)C(C)C)[C@]1(C)O[C@H]1[C@H](C)[C@@H]1C[C@@](O)(NC(=O)O1)[C@H](OC)C=CC=C(C)C2, which Potency is on record?
Answer: inactive

Question: Which Potency does the source give for CC[C@@]1(O)C(=O)OCc2c1cc1n(c2=O)Cc2cc3ccccc3nc2-1 here?
Answer: 0.0332 µM (active)

Question: Which Potency does the source give for Clc1ccccc1C(c1ccccc1)(c1ccccc1)n1cccn1 here?
Answer: inactive

Question: With CCNC(=O)C[C@@H]1N=C(c2ccc(Cl)cc2)c2cc(OC)ccc2-n2c(C)nnc21 as the molecule, how does the Potency read?
Answer: 0.833 µM (active)
